Measured values reported in PubChem BioAssay AID1813 (Broad Institute, 2009).
About 2,500 (0.83%) of roughly 300,000 compounds were called active. Rule as the data show it: active = inhibition above about 60%; inconclusive = no clear call, values can overlap the other calls; inactive = below that. The entries come from a sample that favours actives as a whole.

Experiment: MLPCN primary screen, SNCA 5' untranslated region (AID 1813);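 also: H4 neuroglioblastoma cells stably carrying SNCA 5'UTR luciferase fusion; 0% = DMSO wells and 100% = positive control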
Conditions: alpha-synuclein 5'UTR reporter, inhibitor activity; active compounds read high; tested at 7.5 µM

| SMILES | inhibition |
| --- | --- |
| CC(=NCc1ccco1)c1c(C(F)(F)F)[nH]n(-c2nc3ccccc3s2)c1=O | -117% (inactive) |
| CCOCCCN(C)C1CCN(C(=O)c2oc3ccccc3c2NC(=O)COc2cccc(C)c2)CC1 | 45.5% (inactive) |
| COCCCn1c(SCC(=O)NC2CCCC2)nnc1-c1ccccc1 | 4.11% (inactive) |
| COc1cc2c(cc1OC)C(C)N(S(=O)(=O)c1cnc(Cl)c(Cl)c1)CC2 (configuration not stated) | 36.4% (inactive) |
| Nc1nonc1-n1nnc(C(=O)N/N=C/c2cc(Br)ccc2O)c1CSC1=NCCS1 | 94.1% (active) |
| O=C(O)C1CCCCC1C(=O)N1CCN(S(=O)(=O)c2ccc(F)cc2)CC1 (configuration not stated) | -5.32% (inactive) |
| CC(=O)c1ccc(NC(=O)CCc2nnc3ccc(NCc4ccco4)nn23)cc1 | -95.3% (inactive) |
| CCc1nc2cccnc2n1-c1ccc(C(=O)O)cc1 | -14.6% (inactive) |
| COc1ccc2[nH]c3nc(SCC(=O)NC4CC4)nnc3c2c1 | -39.5% (inactive) |
| COc1ccc(C)cc1N(CC(=O)N1CCCC1)S(=O)(=O)c1ccccc1 | -6.96% (inactive) |
| N#CC(C(=O)c1ccc(S(=O)(=O)N2CCCCCC2)cc1)c1nc2ccccc2[nH]1 (configuration not stated) | -4.96% (inactive) |
| CC(=O)Nc1ccc(S(=O)(=O)NC2Cc3ccccc3C2)cc1 | -6.02% (inactive) |
| Cc1ccccc1NCC(=O)N/N=C\c1ccc([N+](=O)[O-])s1 | -43.2% (inactive) |
| Cc1ccc(CNC(=O)c2ccc3c(c2)S(=O)(=O)c2ccccc2C3=O)cc1 | 5.46% (inactive) |
| COCCNc1nc(N)c([N+](=O)[O-])c(N2CCCCCC2)n1 | 17.3% (inactive) |
| COc1cc2c(cc1OC)/C(=C/C(=O)c1ccc(NC(C)=O)cc1)NCC2 | 22.9% (inactive) |
| CCCN(CC(=O)Nc1ccc(OC)c(OC)c1)CC(=O)Nc1ccc(F)c(F)c1F | 3.66% (inactive) |
| CC1CCCCN1S(=O)(=O)c1ccc(C(=O)Nc2nnc(-c3cccs3)o2)cc1 (configuration not stated) | 89.9% (active) |
| Cc1ccccc1-c1ccc(Nc2ccc(C(=O)N3CCOCC3)cc2)nn1 | 10.1% (inactive) |
| COC(=O)c1sc(NC(=O)c2ccc(OC)cc2OC)nc1C | 101% (active) |
| Cc1cccc(NC(=O)c2nc(S(=O)(=O)Cc3ccccc3)ncc2Cl)c1 | 84.8% (active) |

| SMILES | inhibition |
| --- | --- |
| Oc1c(CN2CCN(c3ccc(F)cc3)CC2)cc(Cl)c2cccnc12 | 69.6% (active) |
| O=C1c2ccccc2C(=O)N1Cc1cc(-c2ccccc2Cl)no1 | 15.2% (inactive) |
| Cc1ccc(C(=O)Nc2nnc(C3=COCCO3)o2)cc1C | -10.3% (inactive) |
| COc1ccc(/C=C/C(=O)Nc2ccc(C)cc2)cc1S(=O)(=O)N1CCOCC1 | -60% (inactive) |
| CCOC(=O)C(C)n1cnc2c(nnn2-c2cccc(OC)c2)c1=O (configuration not stated) | -35.8% (inactive) |
| Cc1cc(C)n(-c2c(F)c(F)c(COC(=O)c3ccccc3)c(F)c2F)n1 | 6.91% (inactive) |
| O=C(CN1CCN(c2ccccn2)CC1)N1CCc2ccccc21 | -26.8% (inactive) |
| CCNC(=S)N1CCC(c2nc3cc(C)c(C)cc3[nH]2)CC1 | -15.5% (inactive) |
| CCOc1ccc2nc(NC(=O)c3cc([N+](=O)[O-])ccc3N3CCOCC3)sc2c1 | 1.05% (inactive) |
| CC(C)[C@H](NC(=O)N1CCn2c1nc1ccccc12)C(=O)NC1CC1 | -11.1% (inactive) |
| C=CCOc1ccc(/C=C/C(=O)OCC(=O)NC(C)c2ccc(F)cc2)cc1 (configuration not stated) | 5.96% (inactive) |
| CCOC(=O)N1CCN(S(=O)(=O)c2ccc(Br)cc2)CC1 | -14.3% (inactive) |
| C=CCc1cccc2cc(C(=O)Nc3ccc(NC(C)=O)cc3)c(=O)oc12 | -30.5% (inactive) |
| COc1ccc2c3c1O[C@H]1C[C@@H](O)C=C[C@@]31CCN(C)C2 | 62% (active) |
| CC1CN/C(=C\C(=O)c2ccc(Br)cc2)C(=O)N1 (configuration not stated) | 62% (active) |
| CN1CCCC(OC(=O)COc2ccc(Br)cc2)C1 (configuration not stated) | 4.45% (inactive) |
| O=C(NCC(=O)N(c1ccccc1)C(C(=O)NCC1CCCO1)c1ccccc1)c1cccs1 (configuration not stated) | 15.4% (inactive) |
| CCC(=O)Nc1ccc2nc(C)n(Cc3ccccc3Cl)c(=O)c2c1 | 11.1% (inactive) |
| COc1ccc(/C=C2\SC(=S)N(CCCC(=O)NC3CCCC3)C2=O)cc1OC | 83.7% (active) |
| CC1=NNC(=O)C1Cc1c(Cl)cccc1Cl (configuration not stated) | 27% (inactive) |
| C=CCn1c(C)cc(C2=NNC(=NCC)SC2)c1C | 105% (active) |

| SMILES | inhibition |
| --- | --- |
| CN(C)CCNC(=O)c1[nH]nc2c1CCc1ccccc1-2 | -73.6% (inactive) |
| COc1c(C)c2c(c(O)c1C/C=C(\C)CCC(=O)O)C(=O)OC2 | 76.6% (active) |
| CCOC(=O)c1c(C)[nH]c(C)c1S(=O)(=O)NCCCc1ccco1 | 0.398% (inactive) |
| Cc1oc2c(c1C(=O)N1CCOCC1)C(=O)c1ccccc1C2=O | 101% (active) |
| Cc1nc2ccccc2nc(=O)c1NNc1ccc([N+](=O)[O-])cc1 | -109% (inactive) |
| CCc1cc(-c2nnc(SCC(=O)NC3CC3)n2C)cs1 | -4.18% (inactive) |
| CC(=O)Nc1ccc(N2C(=O)C3C4CC(=O)C(c5ccccc54)C3C2=O)cc1 (configuration not stated) | 17.3% (inactive) |
| COc1cc(/C=N/N=C(\N)c2nonc2N)cc(OC)c1OC | -18.9% (inactive) |
| COc1ccc(Cc2nnc(N/N=C/c3ccccc3O)[nH]c2=O)cc1OC | 91.4% (active) |
| Cc1ccc(C(NC(=O)N2CCCC2)C(Cl)(Cl)Cl)cc1F (configuration not stated) | 25.2% (inactive) |
| Cc1cccc2cc3c(N)c(C(=O)N4CCCc5ccccc54)sc3nc12 | 85.2% (active) |
| Cc1ccc(NC(=O)OCc2cncs2)cc1 | -112% (inactive) |
| Cc1ccc(/C=C2\SC(=S)N(CCC(=O)Nc3ccc(O)cc3)C2=O)cc1 | 0.184% (inactive) |
| CC(C)S(=O)(=O)c1csc(NC(=O)Nc2ccc(Cl)cc2)c1Cl | -49.4% (inactive) |
| CNc1ccc(SC#N)cc1 | 1.02% (inactive) |
| COc1cccc(-c2cc(C(=O)N3CCN(c4ccccc4OC)CC3)no2)c1 | -4.47% (inactive) |
| O=c1[nH]c(NCCO)nnc1Cc1ccc(Cl)cc1 | 6.74% (inactive) |
| CCCCn1c(CCCNC(=O)CC)nc2ccccc21 | -5.46% (inactive) |
| Cn1c(N)c(C(=O)COC(=O)c2ccccc2NCc2ccco2)c(=O)n(C)c1=O | 6.96% (inactive) |
| CN(c1ccc2nc3ccccc3c(=O)n2n1)C1CCCCC1 | 119% (active) |
